Unmarked numbers belong to inactive results. The list shows a part of the results. Activity calls are given as the source filed them.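 Rule for the calls, unless noted: active = inhibition above the hit cutoff set in the earlier primary screen (cut at about 27% in these data); inactive = the rest.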
Assays:
[1] = molecular target: Protein phosphatase methylesterase 1 (Homo sapiens) (UniProt Q9Y570); test: human PME-1 methylesterase inhibition confirmation – biochemical, fluorescence polarization, FP-Rh probe, triplicate (AID 2171); conditions: recombinant PME-1, FP-Rh probe fluorescence polarization; at 5.9 µM; active compounds read high;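 note: 0% = enzyme with DMSO and 100% = wells lacking PME-1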
[2] = molecular target: Nuclear receptor coactivator 3 (Homo sapiens) (UniProt Q9Y6Q9); test: NCOA3 GAL4-fusion reporter inhibition – cell-based, luminescence, quadruplicate, confirmation (AID 588792;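 active = mean inhibition over 43.08%, the solvent-only control mean plus 3 SD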;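 note: 0% = DMSO treated cells and 100% = gossypol at 36 µM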); conditions: HEK293 GAL4-SRC3 luciferase reporter, at 3.6 µM, active compounds read high
[3] = system: transactivating tegument protein VP16 (Human herpesvirus 1), Gal4-VP16 luciferase reporter; test: repression of VP16-driven luciferase reporter – cell-based, luminescence, high throughput, counter-screen for SRC3 inhibitor project (AID 588794; in the data active = inhibition above about 30%); conditions: mammalian cells, at 3.6 µM, active compounds read high
[4] = molecular target: Nuclear receptor coactivator 1 (Homo sapiens) (UniProt Q15788); test: NCOA1 GAL4-fusion reporter inhibition – cell-based, luminescence, quadruplicate, confirmation (AID 588820;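 active = mean inhibition above 46.68%, the untreated control wells mean plus 3 SD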;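 note: 0% = DMSO wells and 100% = gossypol 36 µM treated wells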); conditions: HEK293 GAL4-SRC1 luciferase reporter, at 3.6 µM, active compounds read high
[5] = repression of VP16-driven luciferase reporter – cell-based, luminescence, high throughput, counter-screen for SRC1 inhibitor project (AID 588824; in the data active = inhibition above about 25%); conditions: cell-based VP16 transactivation luciferase luminescence; at 3.6 µM; active compounds read high
[6] = StAR promoter reporter inhibitors, counter-screen for LRH-1 inverse agonist project, cell-based, luminescence, high throughput (AID 651611; in the data active = inhibition above about 28%); conditions: StAR promoter luciferase reporter counterscreen, at 3.6 µM, active compounds read high
[7] = molecular target: Nuclear receptor subfamily 5 group A member 2 (Homo sapiens) (UniProt O00482); test: NR5A2 activity suppression in reporter cells – cell-based, luminescence, confirmation (AID 651613; in the data active = inhibition above about 42%;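 note: HEK293T cells co-transfected with LRH-1 and StAR promoter luciferase reporter; 0% = vehicle wells and 100% = parental cells lacking receptor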); conditions: cell-based LRH-1 luciferase reporter, inverse agonism; at 3.6 µM; active compounds read high
[8] = molecular target: Steroidogenic factor 1 (Homo sapiens) (UniProt Q13285); test: inverse agonism at SF1 nuclear receptor – cell-based, luminescence, high throughput, counter-screen for LRH-1 inverse agonist project (AID 651614; in the data active = inhibition above about 44%;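 note: cells cotransfected with StAR promoter reporter and SF1 expression vector; 0% = vehicle on cells with receptor and 100% = vehicle on cells lacking receptor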); conditions: cell-based SF1 luciferase reporter, at 3.6 µM, active compounds read high
[9] = compounds suppressing VP16-driven luciferase signal – cell-based, luminescence, high throughput, counter-screen for LRH-1 inverse agonist project (AID 651615; in the data active = inhibition above about 33%); conditions: Gal4-VP16 luciferase reporter cells, at 3.6 µM, active compounds read high
[10] = system: transactivating tegument protein VP16 (Human herpesvirus 1); test: compounds suppressing VP16-driven luciferase signal – cell-based, luminescence, single concentration, counter-screen for SRC2 inhibitor project (AID 652007; in the data active = inhibition above about 36%); conditions: cell-based VP16 transactivation luciferase reporter, at 8.9 µM, active compounds read high
[11] = molecular target: Nuclear receptor coactivator 2 (Homo sapiens) (UniProt Q15596); test: inhibition of GAL4-SRC2 driven luciferase expression – cell-based, luminescence, HEK293, triplicate, confirmation (AID 652008;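 active = mean inhibition above 46.5%, the solvent-only control mean plus 3 SD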;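 note: 0% = DMSO-treated cells and 100% = Gossypol at 36 µM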); conditions: HEK293 GAL4-SRC2 luciferase reporter, at 8.9 µM, active compounds read high
[12] = molecular target: Oxytocin receptor (Homo sapiens) (UniProt P30559); test: oxytocin receptor activation, retest of hits – fluorescence, CHO-OTR cells, triplicate, confirmation (AID 434963;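 active = mean activation above about 20% derived from the earlier single-dose screen, limit read from the data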;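 note: peak over minimum fluorescence ratio per well during a 100 second FLIPR read; 0% = DMSO alone and 100% = oxytocin high control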); conditions: Fluo-8 calcium fluorescence, agonist, at 3 µM, active compounds read high
[13] = molecular target: Vasopressin V1a receptor (Homo sapiens) (UniProt P37288); test: activators of vasopressin V1R in CHO cells – cell-based, triplicate, fluorescence, counter-screen for OXTR agonist project (AID 434991;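 active = mean activation over triplicate exceeds the hit threshold set in the earlier primary screen, cut at about 20% in these data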;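 note: peak over basal fluorescence ratio within a 100 second read; 0% = DMSO alone and 100% = 3 nM vasopressin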); conditions: Fluo-8 calcium fluorescence, at 3 µM, active compounds read high
[14] = molecular target: Insulin-degrading enzyme (Homo sapiens) (UniProt P14735); test: cellular IDE Abeta-cleavage inhibition – fluorescence polarization, HEK cells, FAbetaB substrate, confirmation (AID 435028;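 active = mean inhibition across triplicate wells above the cutoff set by the earlier primary insulin-degrading enzyme screen, cut at about 16% in these data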;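 note: 0% = DMSO wells and 100% = 60 µM reference IDE inhibitor Ii1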); conditions: at 5.59 µM, active compounds read high
[15] = HEK cell viability loss – luminescence, cytotoxicity control for IDE inhibitor project (AID 449730; in the data active = inhibition above about 22%;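 note: 0% = vehicle wells and 100% = reference cytotoxic drug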); conditions: HEK293 cytotoxicity, ATP luminescence; at 5.59 µM; active compounds read high

Sequence of Nuclear receptor coactivator 2 (Homo sapiens) (Q15596 whole entry, looked up, the tested form may be a part): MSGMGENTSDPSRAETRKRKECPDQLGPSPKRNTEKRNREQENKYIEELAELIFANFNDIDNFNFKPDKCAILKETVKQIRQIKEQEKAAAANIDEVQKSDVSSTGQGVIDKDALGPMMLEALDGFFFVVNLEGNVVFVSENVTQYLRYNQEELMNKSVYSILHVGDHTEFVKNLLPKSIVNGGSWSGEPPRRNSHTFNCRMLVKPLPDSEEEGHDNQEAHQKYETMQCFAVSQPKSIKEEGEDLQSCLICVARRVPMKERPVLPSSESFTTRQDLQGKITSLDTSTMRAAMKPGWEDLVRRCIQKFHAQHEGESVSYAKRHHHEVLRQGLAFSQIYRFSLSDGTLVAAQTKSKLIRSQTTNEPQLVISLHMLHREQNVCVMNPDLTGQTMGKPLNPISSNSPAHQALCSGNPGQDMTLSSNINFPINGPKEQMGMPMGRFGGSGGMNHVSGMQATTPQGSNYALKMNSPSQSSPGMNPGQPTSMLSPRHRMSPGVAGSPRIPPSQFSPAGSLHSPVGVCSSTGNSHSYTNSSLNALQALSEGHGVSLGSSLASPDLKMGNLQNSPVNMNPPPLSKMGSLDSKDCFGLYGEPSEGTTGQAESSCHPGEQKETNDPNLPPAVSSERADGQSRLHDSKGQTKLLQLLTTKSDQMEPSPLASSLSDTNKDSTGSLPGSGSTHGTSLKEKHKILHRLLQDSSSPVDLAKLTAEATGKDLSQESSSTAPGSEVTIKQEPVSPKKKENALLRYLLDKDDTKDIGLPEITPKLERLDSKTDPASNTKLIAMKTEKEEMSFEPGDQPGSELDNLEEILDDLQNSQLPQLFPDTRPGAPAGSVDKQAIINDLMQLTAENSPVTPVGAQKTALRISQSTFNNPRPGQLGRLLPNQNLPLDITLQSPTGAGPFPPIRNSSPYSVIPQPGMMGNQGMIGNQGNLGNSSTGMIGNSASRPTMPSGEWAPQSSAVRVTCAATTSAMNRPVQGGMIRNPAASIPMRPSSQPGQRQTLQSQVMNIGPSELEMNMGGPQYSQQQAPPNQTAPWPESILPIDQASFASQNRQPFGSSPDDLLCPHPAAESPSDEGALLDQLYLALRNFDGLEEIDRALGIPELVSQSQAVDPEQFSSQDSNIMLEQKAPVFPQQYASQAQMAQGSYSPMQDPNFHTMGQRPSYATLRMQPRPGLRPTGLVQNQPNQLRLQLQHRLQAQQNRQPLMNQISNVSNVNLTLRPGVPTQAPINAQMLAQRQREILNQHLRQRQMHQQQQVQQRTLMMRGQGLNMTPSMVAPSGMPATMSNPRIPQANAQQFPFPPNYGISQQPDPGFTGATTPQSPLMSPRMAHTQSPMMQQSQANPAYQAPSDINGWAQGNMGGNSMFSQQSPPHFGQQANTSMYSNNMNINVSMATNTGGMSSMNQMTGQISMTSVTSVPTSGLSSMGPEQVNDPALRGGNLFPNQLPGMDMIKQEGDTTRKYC
Sequence of Steroidogenic factor 1 (Homo sapiens) (Q13285 whole entry, looked up, the tested form may be a part): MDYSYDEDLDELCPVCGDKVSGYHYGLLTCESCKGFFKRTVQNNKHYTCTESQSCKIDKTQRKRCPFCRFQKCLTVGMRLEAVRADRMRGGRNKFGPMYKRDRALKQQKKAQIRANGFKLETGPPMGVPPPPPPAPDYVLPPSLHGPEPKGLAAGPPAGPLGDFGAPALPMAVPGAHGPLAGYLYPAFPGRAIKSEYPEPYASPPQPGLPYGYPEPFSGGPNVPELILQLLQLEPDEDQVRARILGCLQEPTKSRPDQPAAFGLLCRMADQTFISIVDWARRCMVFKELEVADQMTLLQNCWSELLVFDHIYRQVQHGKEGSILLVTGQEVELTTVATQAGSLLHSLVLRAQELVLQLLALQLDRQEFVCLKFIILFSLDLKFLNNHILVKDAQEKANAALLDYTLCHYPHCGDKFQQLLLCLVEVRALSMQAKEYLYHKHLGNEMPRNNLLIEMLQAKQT
Sequence of Nuclear receptor coactivator 3 (Homo sapiens) (Q9Y6Q9 whole entry, looked up, the tested form may be a part): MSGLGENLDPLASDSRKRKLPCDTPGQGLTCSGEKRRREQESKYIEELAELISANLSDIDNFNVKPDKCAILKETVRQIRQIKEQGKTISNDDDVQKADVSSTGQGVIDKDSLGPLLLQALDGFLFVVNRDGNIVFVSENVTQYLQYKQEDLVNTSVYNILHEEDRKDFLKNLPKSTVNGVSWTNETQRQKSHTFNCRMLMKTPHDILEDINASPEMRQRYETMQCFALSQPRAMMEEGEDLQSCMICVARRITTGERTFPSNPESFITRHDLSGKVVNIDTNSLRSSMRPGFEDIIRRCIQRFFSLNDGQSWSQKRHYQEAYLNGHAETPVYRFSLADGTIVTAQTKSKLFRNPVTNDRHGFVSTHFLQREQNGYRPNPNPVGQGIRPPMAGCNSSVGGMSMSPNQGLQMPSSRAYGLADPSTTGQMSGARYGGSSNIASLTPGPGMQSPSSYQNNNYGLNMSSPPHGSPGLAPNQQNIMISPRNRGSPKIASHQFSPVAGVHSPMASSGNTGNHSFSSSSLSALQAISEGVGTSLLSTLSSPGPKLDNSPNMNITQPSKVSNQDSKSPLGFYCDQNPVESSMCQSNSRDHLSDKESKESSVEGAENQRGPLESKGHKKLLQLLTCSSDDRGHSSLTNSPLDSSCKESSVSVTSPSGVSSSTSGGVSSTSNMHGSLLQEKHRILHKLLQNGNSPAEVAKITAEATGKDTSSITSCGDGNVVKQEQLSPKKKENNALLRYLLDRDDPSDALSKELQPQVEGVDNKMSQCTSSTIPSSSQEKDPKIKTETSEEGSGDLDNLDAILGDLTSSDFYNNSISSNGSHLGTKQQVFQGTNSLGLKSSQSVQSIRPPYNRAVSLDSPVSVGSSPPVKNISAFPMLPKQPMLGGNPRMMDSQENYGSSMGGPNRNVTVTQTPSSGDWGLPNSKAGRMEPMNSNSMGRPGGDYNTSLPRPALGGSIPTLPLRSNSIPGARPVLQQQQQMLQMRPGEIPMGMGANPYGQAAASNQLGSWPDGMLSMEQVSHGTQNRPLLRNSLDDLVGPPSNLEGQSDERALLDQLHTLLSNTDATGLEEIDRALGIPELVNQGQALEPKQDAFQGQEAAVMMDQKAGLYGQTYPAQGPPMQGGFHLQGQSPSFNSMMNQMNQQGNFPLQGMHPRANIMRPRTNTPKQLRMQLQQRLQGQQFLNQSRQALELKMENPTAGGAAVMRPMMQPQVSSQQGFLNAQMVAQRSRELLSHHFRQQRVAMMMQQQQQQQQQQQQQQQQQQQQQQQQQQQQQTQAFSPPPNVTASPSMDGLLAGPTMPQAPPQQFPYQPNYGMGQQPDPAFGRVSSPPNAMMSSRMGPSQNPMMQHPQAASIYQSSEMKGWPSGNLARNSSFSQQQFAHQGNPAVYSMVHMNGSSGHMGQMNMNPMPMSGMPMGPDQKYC
Sequence of Nuclear receptor subfamily 5 group A member 2 (Homo sapiens) (O00482 whole entry, looked up): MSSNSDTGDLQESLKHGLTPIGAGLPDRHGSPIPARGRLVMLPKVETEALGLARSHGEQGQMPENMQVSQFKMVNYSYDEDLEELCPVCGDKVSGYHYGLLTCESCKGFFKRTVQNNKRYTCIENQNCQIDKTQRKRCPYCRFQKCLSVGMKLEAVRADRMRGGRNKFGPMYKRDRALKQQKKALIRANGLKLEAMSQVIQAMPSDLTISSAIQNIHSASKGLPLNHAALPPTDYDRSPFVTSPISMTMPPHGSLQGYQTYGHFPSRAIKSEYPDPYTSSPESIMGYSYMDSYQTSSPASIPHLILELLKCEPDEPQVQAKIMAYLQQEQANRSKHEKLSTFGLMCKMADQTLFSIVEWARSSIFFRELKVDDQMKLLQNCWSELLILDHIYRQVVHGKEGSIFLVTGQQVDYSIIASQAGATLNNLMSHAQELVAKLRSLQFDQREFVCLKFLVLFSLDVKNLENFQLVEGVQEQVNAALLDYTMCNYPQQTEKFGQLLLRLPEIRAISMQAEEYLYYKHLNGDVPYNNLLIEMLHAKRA
Sequence of Protein phosphatase methylesterase 1 (Homo sapiens) (Q9Y570 whole entry, looked up, the tested form may be a part): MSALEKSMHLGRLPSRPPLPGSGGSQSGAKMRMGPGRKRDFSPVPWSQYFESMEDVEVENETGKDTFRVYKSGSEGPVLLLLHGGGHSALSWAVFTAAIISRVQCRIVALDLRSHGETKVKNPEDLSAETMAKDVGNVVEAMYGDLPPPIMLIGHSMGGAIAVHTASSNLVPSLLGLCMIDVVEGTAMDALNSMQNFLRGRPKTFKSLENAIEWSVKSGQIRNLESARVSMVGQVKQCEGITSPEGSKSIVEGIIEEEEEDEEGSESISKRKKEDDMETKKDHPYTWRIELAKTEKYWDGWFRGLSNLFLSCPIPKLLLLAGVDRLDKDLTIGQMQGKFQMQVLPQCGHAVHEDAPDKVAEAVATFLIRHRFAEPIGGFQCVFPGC
Sequence of Oxytocin receptor (Homo sapiens) (P30559 whole entry, looked up): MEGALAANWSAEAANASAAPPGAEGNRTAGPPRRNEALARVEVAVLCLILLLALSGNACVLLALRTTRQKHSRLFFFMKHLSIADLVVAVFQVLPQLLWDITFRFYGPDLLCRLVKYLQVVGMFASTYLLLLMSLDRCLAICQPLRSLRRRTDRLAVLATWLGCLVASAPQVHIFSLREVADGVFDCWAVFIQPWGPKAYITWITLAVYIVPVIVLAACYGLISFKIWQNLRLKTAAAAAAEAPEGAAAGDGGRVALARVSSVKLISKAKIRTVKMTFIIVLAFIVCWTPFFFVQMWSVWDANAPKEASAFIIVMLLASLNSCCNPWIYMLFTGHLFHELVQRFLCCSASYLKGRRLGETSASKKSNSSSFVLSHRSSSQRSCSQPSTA

CCCC(=Nc1ccc(N)cc1)C1=C(O)C(C(=O)OC)C(C)(C)CC1=O (centres undefined)
inhibition [1]: 4.48%

Nc1ccc(C(=O)N/N=C\c2cc(N=Nc3cccc4ccccc34)ccc2O)cc1
inhibition [1]: 15.1% | inhibition [2]: 15.1% | inhibition [3]: 17.7% | inhibition [4]: 14.5% | inhibition [5]: 31.8% (active)

COc1ccc(S(=O)(=O)/N=C2\C=C(Nc3ccc(O)cc3)C(=O)c3ccccc32)cc1
inhibition [1]: 63.2% (active) | inhibition [2]: 94.1% (active) | inhibition [3]: 92.8% (active) | inhibition [4]: 85% (active) | inhibition [5]: 90.8% (active) | inhibition [6]: 92% (active) | inhibition [7]: 107% (active) | inhibition [8]: 96.7% (active) | inhibition [9]: 97.2% (active) | inhibition [10]: 67% (active) | inhibition [11]: 73% (active)

Cc1cc(C)nc(SCc2ccc(C(=O)N/N=C/c3cccc(O)c3O)cc2)n1
inhibition [1]: -47% | inhibition [2]: 28.5% | inhibition [3]: 38.9% (active) | inhibition [4]: 27.1% | inhibition [5]: 23.9%

COc1ccccc1NC(=O)c1cc2ccc(O)cc2o/c1=N\O
inhibition [1]: 19.6%

C=C(C)COc1ccc(-c2[nH]ncc2-c2ccc(OC)c(OC)c2)c(O)c1
inhibition [1]: 22.1%

COc1ccc(Nc2ncnc3sc(-c4ccccc4)cc23)cc1OC
inhibition [1]: 6.82%

N#C/C(=N\Nc1cccc([N+](=O)[O-])c1)C(=O)c1ccc(Br)cc1
inhibition [1]: 29.5% (active) | inhibition [2]: 4.19% | inhibition [3]: 26.8%

Cc1ccc(NC(=O)COC(=O)c2cccc3c2C(=O)c2ccccc2C3=O)c(C)c1
inhibition [1]: 91.2% (active)

COc1ccc(O)c(/C=N/NC(=S)Nc2cccc(S(=O)(=O)N(C)C)c2)c1
inhibition [1]: 25.4% | inhibition [2]: 24.6% | inhibition [3]: 26.2%

Cc1ccc(C(C)C)c(OCc2ccc(C(=O)N/N=C/c3cccc(O)c3O)cc2)c1
inhibition [1]: -4.31% | inhibition [2]: 56.2% (active) | inhibition [3]: 32.4% (active) | inhibition [4]: 40.4% | inhibition [5]: 27.9% (active) | inhibition [10]: 34.8% | inhibition [11]: 83.9% (active)

O=C(O)c1cccc(-n2c(/C=C/c3ccc([N+](=O)[O-])cc3)nc3ccccc3c2=O)c1
inhibition [1]: 24.3%

CCC(=O)Nc1nc(C)c(-c2csc(Nc3cccc(O)c3)n2)s1
inhibition [1]: 20% | inhibition [2]: 16.5% | inhibition [3]: 47.6% (active)

Cn1nc(-c2ccccn2)nc2c(=O)n(C)c(=O)nc1-2
inhibition [1]: 45.9% (active) | inhibition [2]: 74.8% (active) | inhibition [3]: 62% (active) | inhibition [4]: 3.11% | inhibition [5]: 53.1% (active) | inhibition [6]: 56.7% (active) | inhibition [7]: 58.9% (active) | inhibition [8]: 73.7% (active) | inhibition [9]: 75.1% (active) | inhibition [10]: 13.4% | inhibition [11]: 70.7% (active)

Cc1ccc(C(C)C)c(OCc2ccc(C(=O)N/N=C/c3ccc(O)cc3O)cc2)c1
inhibition [1]: -0.21% | inhibition [2]: 77.2% (active) | inhibition [3]: 78.3% (active) | inhibition [4]: 67% (active) | inhibition [5]: 77% (active) | inhibition [6]: 80.8% (active) | inhibition [7]: 100% (active) | inhibition [8]: 80.9% (active) | inhibition [9]: 71.2% (active) | inhibition [10]: 20.9% | inhibition [11]: 68.3% (active)

Cc1cc([N+](=O)[O-])ccc1-c1ccc(C2Nc3ccccc3C(=O)N2O)o1 (centres undefined)
inhibition [1]: 25% | inhibition [2]: 23.6% | inhibition [3]: 1.31%

COc1ccc(-c2csc(NC(=O)c3ccccc3NS(=O)(=O)c3ccc(F)c(F)c3)n2)cc1
inhibition [1]: -5.29% | inhibition [2]: 69.3% (active) | inhibition [3]: 71.4% (active) | inhibition [4]: 55% (active) | inhibition [5]: 81.9% (active)

CCN1/C(=C/C=C/c2oc3ccc(-c4ccccc4)cc3[n+]2CC)Oc2ccc(-c3ccccc3)cc21
inhibition [1]: -81.5% | inhibition [2]: 98.3% (active) | inhibition [3]: 95.4% (active) | inhibition [4]: 71.9% (active) | inhibition [5]: 94.2% (active) | inhibition [6]: 92.2% (active) | inhibition [7]: 110% (active) | inhibition [8]: 97.2% (active) | inhibition [9]: 96.4% (active)

CCN(CC)S(=O)(=O)c1ccc(N/N=C/c2ccc(O)cc2O)nc1
inhibition [1]: 35% (active) | inhibition [2]: 68.3% (active) | inhibition [3]: 67.3% (active) | inhibition [4]: 63.5% (active) | inhibition [5]: 58.3% (active)

N#C/C(=C/c1ccc(N2CCCCC2)o1)C(=O)NCCc1c[nH]c2ccccc12
inhibition [1]: 22.2% | activation [12]: 33.6% (active) | activation [13]: 52.1% (active) | inhibition [14]: 150% (active) | inhibition [15]: 5.73%

Cc1ccc(Nc2nnc(SCC(=O)c3ccc(O)cc3O)s2)cc1
inhibition [1]: 40.8% (active)

CCn1nc([N+](=O)[O-])c(C(C#N)c2nc3cc(C(F)(F)F)ccc3s2)c(Cl)c1=O (centres undefined)
inhibition [1]: 67.1% (active) | inhibition [2]: 10.4% | inhibition [3]: 12.3%

Brc1ccc(N/N=C(/N=Nc2nn[nH]n2)c2ccccc2)cc1
inhibition [1]: 57.1% (active) | inhibition [2]: 83.2% (active) | inhibition [3]: 80.2% (active)

Reference: PubChem BioAssay
